Laboratory results as given in PubChem BioAssay (Tox21).
Calls of active or inactive are those of the source. Unless noted, calls follow the shape of the dose curve; as a rule, active = well fitted curve in the direction sought with a large enough effect in the repeat runs; inconclusive = weak or mixed curves; inactive = no such curve, though single readings can be large; an effect the other way counts as inactive or inconclusive.

Tests used:
[1] = qHTS assay to identify small molecule antagonists of the thyroid receptor (TR) signaling pathway - cell viability counter screen (AID 743064); also: nearly all actives have a fitted effect of over 50% in size; also: potency is read from the fitted curve at half-maximal effect
Method in brief: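 Counter screen for cytotoxicity: compound plus T3 (1 nM final) on GH3.TRE-Luc cells, 23.5 h at 37 °C, then fluorescence viability readout with CellTiter-Fluor.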

[2] = qHTS assay to identify small molecule antagonists of the thyroid receptor (TR) signaling pathway (AID 743065); also: nearly all actives have a fitted effect of over 55% in size; also: potency is read from the fitted curve at half-maximal effect
Method in brief: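 Antagonism measured as loss of luciferase signal in GH3 cells stably carrying a TRE-luciferase reporter, co-treated with compound and T3 (1 nM final) for 23.5 h at 37 C. Viability was read in the same well by CellTiter-Fluor.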

[3] = test system: thyroid hormone receptor (rat, GH3 cells); assay: qHTS assay to identify small molecule agonists of the thyroid receptor (TR) signaling pathway (AID 743066; calls by dose curve; also: potency is read from the fitted curve at half-maximal effect)
[4] = molecular target: Estrogen receptor (Homo sapiens) (UniProt P03372); assay: qHTS assay to identify small molecule antagonists of the estrogen receptor alpha (ER-alpha) signaling pathway (AID 743069; active = well fitted curve in the direction sought with a large enough effect in the signal ratio in the repeat runs, not every such curve was filed as active; inconclusive = weak or mixed curves, or effect the other way; inactive = no such curve, though single readings can be large or run the other way; the % refers to the signal ratio; also: potency is read from the fitted curve at half-maximal effect)
Estrogen receptor (Homo sapiens), sequence (P03372 whole entry, looked up): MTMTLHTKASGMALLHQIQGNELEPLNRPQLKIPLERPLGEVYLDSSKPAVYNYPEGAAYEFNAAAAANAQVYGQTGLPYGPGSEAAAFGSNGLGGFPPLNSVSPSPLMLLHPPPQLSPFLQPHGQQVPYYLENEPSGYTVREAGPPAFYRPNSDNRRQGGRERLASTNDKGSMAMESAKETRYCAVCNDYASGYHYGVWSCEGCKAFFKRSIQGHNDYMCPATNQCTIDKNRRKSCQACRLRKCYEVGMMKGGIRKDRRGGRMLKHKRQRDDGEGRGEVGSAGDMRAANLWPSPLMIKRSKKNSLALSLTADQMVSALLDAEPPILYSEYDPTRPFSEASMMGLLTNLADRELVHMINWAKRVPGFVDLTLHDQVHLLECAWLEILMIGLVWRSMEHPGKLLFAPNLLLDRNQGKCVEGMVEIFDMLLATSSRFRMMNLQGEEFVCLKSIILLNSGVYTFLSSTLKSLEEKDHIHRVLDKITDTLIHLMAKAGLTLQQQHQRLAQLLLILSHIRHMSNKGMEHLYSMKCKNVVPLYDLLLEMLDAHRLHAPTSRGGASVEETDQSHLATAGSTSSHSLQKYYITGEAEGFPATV
Method in brief: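 ER-alpha-UAS-bla GripTite HEK293 line; 2% charcoal-stripped FBS overnight; plated, 4 hr 37C/5% CO2; cpd in DMSO + 17beta-estradiol, 18 hr 37C; LiveBLAzer B/G FRET substrate 2 hr RT; fluorescence intensity.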

[5] = qHTS assay to identify small molecule antagonists of the estrogen receptor alpha (ER-alpha) signaling pathway - cell viability counter screen (AID 743074; calls by dose curve;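 also: HEK293 cells carrying ER-alpha-UAS-bla reporter stimulated with 17beta-estradiol; nearly all actives have a fitted effect of over 45% in size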)
[6] = molecular target: Estrogen receptor (Homo sapiens) (UniProt P03372); assay: qHTS assay to identify small molecule agonists of the estrogen receptor alpha (ER-alpha) signaling pathway using the BG1 cell line (AID 743079); details: BG1Luc4E2 cells, ERE-luciferase agonist, 22 h; activation: at 70.3 µM (top of the series); also: nearly all actives have a fitted effect of over 20% in size; also: potency is read from the fitted curve at half-maximal effect
[7] = qHTS assay to identify small molecule antagonists of the estrogen receptor alpha (ER-alpha) signaling pathway using the BG1 cell line (AID 743080; calls by dose curve;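 also: BG1 cells stimulated with 17beta-estradiol alongside compound; nearly all actives have a fitted effect of over 25% in size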)
Method in brief: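 BG1-Luc-4E2 cells (endogenous full-length ER-alpha, stable 4×ERE-luciferase) were starved 5 days in phenol-red-free medium with 10% charcoal-stripped FBS, plated 24 h, then given compound plus 17beta-estradiol for 21.5 h at 37 C; ONE-Glo luminescence read after 30 min.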

[8] = qHTS assay to identify small molecule antagonists of the estrogen receptor alpha (ER-alpha) signaling pathway using the BG1 cell line - cell viability counter screen (AID 743081);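 also: compound given together with 17beta-estradiol as the ER stimulus; nearly all actives have a fitted effect of over 45% in size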
Aromatase (Homo sapiens) = Aromatase (Homo sapiens) (UniProt P11511); assay: qHTS assay to identify aromatase inhibitors (AID 743083); also: nearly all actives have a fitted effect of over 55% in size
Aromatase (Homo sapiens), sequence (P11511 whole entry, looked up): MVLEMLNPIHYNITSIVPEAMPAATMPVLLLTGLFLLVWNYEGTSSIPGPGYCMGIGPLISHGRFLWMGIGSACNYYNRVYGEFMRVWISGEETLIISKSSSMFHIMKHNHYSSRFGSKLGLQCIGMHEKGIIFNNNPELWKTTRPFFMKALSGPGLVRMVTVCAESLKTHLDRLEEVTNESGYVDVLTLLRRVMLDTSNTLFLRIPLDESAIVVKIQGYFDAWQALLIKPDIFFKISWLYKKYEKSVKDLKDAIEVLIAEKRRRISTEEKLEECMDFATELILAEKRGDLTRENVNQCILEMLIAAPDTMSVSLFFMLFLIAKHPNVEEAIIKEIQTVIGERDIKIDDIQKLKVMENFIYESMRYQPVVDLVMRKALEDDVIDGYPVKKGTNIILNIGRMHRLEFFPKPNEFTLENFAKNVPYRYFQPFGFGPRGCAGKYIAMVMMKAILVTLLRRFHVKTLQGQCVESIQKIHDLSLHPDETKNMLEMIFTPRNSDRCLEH

[9] = qHTS assay to identify aromatase inhibitors - cell viability counter screen (AID 743084);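 also: cells stimulated with testosterone during compound exposure; nearly all actives have a fitted effect of over 55% in size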; also: potency is read from the fitted curve at half-maximal effect
[10] = molecular target: Aryl hydrocarbon receptor (Homo sapiens) (UniProt P35869); assay: qHTS assay to identify small molecule that activate the aryl hydrocarbon receptor (AhR) signaling pathway (AID 743085); also: nearly all actives have a fitted effect of over 15% in size; also: potency is read from the fitted curve at half-maximal effect;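 as to activation: HG2L7.5c1 human HepG2 liver cells with stably integrated DRE-driven firefly reporter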
Aryl hydrocarbon receptor (Homo sapiens), sequence (P35869 whole entry, looked up): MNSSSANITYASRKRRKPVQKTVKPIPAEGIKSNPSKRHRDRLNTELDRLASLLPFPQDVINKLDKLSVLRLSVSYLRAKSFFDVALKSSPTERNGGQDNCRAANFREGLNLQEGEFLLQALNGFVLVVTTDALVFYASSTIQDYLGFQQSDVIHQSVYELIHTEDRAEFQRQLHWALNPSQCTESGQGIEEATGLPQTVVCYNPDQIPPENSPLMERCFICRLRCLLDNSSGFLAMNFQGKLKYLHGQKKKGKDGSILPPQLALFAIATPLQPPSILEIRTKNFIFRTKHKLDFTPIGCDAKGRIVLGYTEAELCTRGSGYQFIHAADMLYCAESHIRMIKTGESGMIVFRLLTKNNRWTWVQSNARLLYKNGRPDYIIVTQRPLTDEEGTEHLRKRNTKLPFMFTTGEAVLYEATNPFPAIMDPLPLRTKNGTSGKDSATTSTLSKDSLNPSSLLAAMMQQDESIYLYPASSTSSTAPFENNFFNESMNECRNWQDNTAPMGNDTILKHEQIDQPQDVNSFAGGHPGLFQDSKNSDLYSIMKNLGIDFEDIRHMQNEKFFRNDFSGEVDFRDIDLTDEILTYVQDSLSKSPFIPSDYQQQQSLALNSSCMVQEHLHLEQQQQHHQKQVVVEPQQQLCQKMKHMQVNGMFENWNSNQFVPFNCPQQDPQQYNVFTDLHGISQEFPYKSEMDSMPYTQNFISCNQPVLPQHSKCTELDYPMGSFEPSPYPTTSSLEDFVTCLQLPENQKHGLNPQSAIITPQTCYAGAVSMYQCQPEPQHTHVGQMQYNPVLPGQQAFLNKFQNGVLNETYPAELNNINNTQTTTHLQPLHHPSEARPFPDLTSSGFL
Method in brief: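 Measured in HG2L7.5c1 cells: CellTiter-Fluor signal (30 min incubation, 37C) for viability, then luciferase luminescence (30 min, room temperature). Compound contact time was 24 h at 37C, following a 5 h pre-incubation.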

[11] = qHTS assay to identify small molecule that activate the aryl hydrocarbon receptor (AhR) signaling pathway - cell viability counter screen (AID 743086);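 also: HepG2 liver cells carrying the AhR DRE luciferase reporter; nearly all actives have a fitted effect of over 45% in size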
Method in brief: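 Cytotoxicity counter screen: CellTiter-Fluor signal (30 min, 37 C) in 4000 HepG2 cells/well carrying the DRE-luciferase reporter, following 24 h compound exposure at 37 C.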

[12] = molecular target: Peroxisome proliferator-activated receptor gamma (Homo sapiens) (UniProt P37231); assay: qHTS assay to identify small molecule agonists of the peroxisome proliferator-activated receptor gamma (PPARg) signaling pathway (AID 743094; active = well fitted activation curve with a large enough effect in the signal ratio in the repeat runs, not every such curve was filed as active; inconclusive = weak or mixed curves, or effect the other way; inactive = no such curve, though single readings can be large or run the other way; the % refers to the signal ratio)
Peroxisome proliferator-activated receptor gamma (Homo sapiens), sequence (P37231 whole entry, looked up): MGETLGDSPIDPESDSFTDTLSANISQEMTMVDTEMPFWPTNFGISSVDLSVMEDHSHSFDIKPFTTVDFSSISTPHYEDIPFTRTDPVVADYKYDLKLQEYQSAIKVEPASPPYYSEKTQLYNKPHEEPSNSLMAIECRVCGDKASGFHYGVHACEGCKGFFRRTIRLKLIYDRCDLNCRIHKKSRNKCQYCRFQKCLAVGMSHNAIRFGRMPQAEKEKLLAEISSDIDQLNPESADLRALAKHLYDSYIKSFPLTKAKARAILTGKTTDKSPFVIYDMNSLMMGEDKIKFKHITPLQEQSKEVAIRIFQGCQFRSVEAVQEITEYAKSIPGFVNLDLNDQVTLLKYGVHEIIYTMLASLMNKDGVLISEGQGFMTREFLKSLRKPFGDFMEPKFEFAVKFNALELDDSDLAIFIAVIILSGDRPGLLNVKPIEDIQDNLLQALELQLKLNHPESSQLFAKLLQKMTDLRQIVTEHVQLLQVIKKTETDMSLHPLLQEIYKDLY
Method in brief: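 Following 5 h plating at 37C, PPARg-bla HEK293H cells receive compound or DMSO for 17 h; fluorescence intensity is recorded after LiveBLAzer B/G loading for 1 h at room temperature.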

[13] = qHTS assay to identify small molecule antagonists of the peroxisome proliferator-activated receptor gamma (PPARg) signaling pathway - cell viability counter screen (AID 743194); details: Potency: co-treated with 50 nM rosiglitazone unless noted; also: nearly all actives have a fitted effect of over 55% in size
Method in brief: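 Viability was measured as CellTiter-Glo luminescence in GeneBLAzer PPARg UAS-bla HEK293H cells. These cells had been exposed 17 h at 37 C to compounds together with rosiglitazone at 50 nM final, with the beta-lactamase readout taken in the same wells.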

[14] = qHTS assay for small molecule agonists of the antioxidant response element (ARE) signaling pathway (AID 743202; active = well fitted activation curve with a large enough effect in the signal ratio in the repeat runs, not every such curve was filed as active; inconclusive = weak or mixed curves, or effect the other way; inactive = no such curve, though single readings can be large or run the other way; the % refers to the signal ratio)
Method in brief: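 Quantitative high-throughput format in HepG2 cells bearing an integrated ARE-beta-lactamase reporter. Compound exposure lasted 16 h at 37 C, and fluorescence was read 2 h after adding LiveBLAzer B/G substrate at room temperature.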

[15] = qHTS assay for small molecule agonists of the antioxidant response element (ARE) signaling pathway - cell viability counter screen (AID 743203; calls by dose curve; also: nearly all actives have a fitted effect of over 55% in size)
Method in brief: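 Compounds in DMSO were pinned onto ARE-bla HepG2 cells plated 5 hrs earlier at 2,000 cells/well. Sixteen hours later at 37C/5% CO2, CellTiter-Glo was added and luminescence measured after 30 min at room temperature.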

[16] = qHTS assay for small molecule activators of the heat shock response signaling pathway - cell viability counter screen (AID 743209); also: nearly all actives have a fitted effect of over 50% in size
Method in brief: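 Counter screen for cytotoxicity in HeLa HSE-bla reporter cells. Treatment was 5 h at 37 C; viability was detected by luminescent ATP assay (CellTiter-Glo) in the same wells as the beta-lactamase read.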

[17] = qHTS assay for small molecule activators of the heat shock response signaling pathway (AID 743210; active = well fitted activation curve with a large enough effect in the signal ratio in the repeat runs, with a control signal flat, not every such curve was filed as active; inconclusive = weak or mixed curves; the % refers to the signal ratio;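 also: HeLa cells with beta-lactamase reporter driven by heat shock elements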)
Method in brief: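 HeLa HSE-bla cells, overnight plating; cpd in DMSO 5 h, 37 C; LiveBLAzer B/G FRET substrate 2.5 h RT; fluorescence intensity read.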

[18] = molecular target: Estrogen receptor (Homo sapiens) (UniProt P03372); assay: qHTS assay to identify small molecule agonists of the estrogen receptor alpha (ER-alpha) signaling pathway (AID 743075; calls by dose curve;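 also: HEK293 GripTite cells with ER-alpha and UAS-driven beta-lactamase reporter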)
[19] = molecular target: Peroxisome proliferator-activated receptor gamma (Homo sapiens) (UniProt P37231); assay: qHTS assay to identify small molecule antagonists of the peroxisome proliferator-activated receptor gamma (PPARg) signaling pathway (AID 743191; calls by dose curve; also: nearly all actives have a fitted effect of over 30% in size)
Method in brief: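 Beta-lactamase reporter under UAS control in HEK293H PPARg-bla cells; compound treatment 17 h at 37C. Read-out: fluorescence intensity after 1 h room-temperature incubation with LiveBLAzer B/G FRET substrate.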

Measured: Potency

N#CSCc1ccccc1
not listed: [18] | [19]
inactive: all other assays above

COc1c2c(cc3c1OCO3)CCN(C)C2
not listed: [8] | [15] | [19]
inactive: all other assays above

CC(Cl)CCl (stereo not drawn)
not listed: [13]
inactive: all other assays above

C=CCBr
not listed: [10] | [12] | [13]
inactive: all other assays above

CN(C)c1ccc(N)cc1
inactive: [3] | [18] | [12] | [15] | [16] | [17]
active: [1] 59.6 µM | [2] 47.4 µM | [4] 60.2 µM [inconclusive] | [6] 7.51 µM | [9] 66.9 µM | [10] 18.9 µM

COc1cnc(OC)n2nc(NS(=O)(=O)c3c(OCC(F)F)cccc3C(F)(F)F)nc12
not listed: [12]
inactive: all other assays above

CC(Cc1ccc(OCC(=O)O)cc1)NCC(O)c1csc(C(F)(F)F)n1 (stereo not drawn)
active: [3] 77 µM
not listed: [9] | [12]
inactive: all other assays above

CCCCN(CCCC)C(=S)S
not listed: [17] | [19]
inactive: all other assays above

CN1[C@@H]2CC[C@H]1CC(O)C2 (stereo partly drawn)
not listed: [4]
inactive: all other assays above

CC(C)C(Nc1ccc(C(F)(F)F)cc1Cl)C(=O)OC(C#N)c1cccc(Oc2ccccc2)c1 (stereo not drawn)
not listed: [12] | [14] | [17] | [18] | [19]
inactive: all other assays above

CC(Cc1ccc(O)cc1)NCC(O)c1cc(O)cc(O)c1 (stereo not drawn)
not listed: [5] | [6] | [11] | [13]
inactive: all other assays above
